TDP1 cell CPT: DT40-hTDP1 cell growth loss with CPT; chicken DT40 Tdp1-/-;hTDP1 cells + 20 nM CPT, ATP luminescence, 48 h; Potency, µM (series often up to 46.2 µM), hits mostly inhibitors; 12% of 420,000 active; note: nearly all actives have a fitted effect of over 55% in size
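Chicken DT40 Tdp1-/- cells complemented with human TDP1, 400 cells/well, exposed to compounds plus 20 nM camptothecin for at least 48 h at 37 C; viability read as ATP content by CellTiter-Glo luminescence.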
TGFb inhibitor: TGF-b pathway inhibition; HepG2 CAGA-GFP TGF-b/SMAD3 reporter, GFP fluorescence, 18 h; TGF-beta stimulated, 500 pg/mL final; Potency, µM (titrated, usually from 46.1 µM), most hits filed as inhibitors; 1.2% of 410,000 active; AID 588855; note: nearly all actives have a fitted effect of over 65% in size
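Inhibition of TGF-beta-driven CAGA-GFP reporter expression in HEPG2 cells is measured by cellular GFP fluorescence after 18 h stimulation with 500 pg/mL recombinant TGF-beta in 1% FBS medium at 37 degrees C.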
TDP1 block: inhibitors of human tyrosyl-DNA phosphodiesterase TDP1; recombinant TDP1, AlphaScreen DNA substrate cleavage; Q9NUW8; Potency, µM (doses to about 130 µM), hits mostly inhibitors; 0.28% of 350,000 active; note: nearly all actives have a fitted effect of over 40% in size
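Compounds were preincubated with Tdp1 (1 nM final) for 15 min at room temperature before substrate (15 nM final) started a 5 min reaction; beads (10 ug/ml final) were then added for 10 min before AlphaScreen detection.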
HepG2 tox-1: counter-screen for TGF-b inhibitors: cytotoxicity in HepG2 cells; 0.76% of 410,000 active; HepG2 CAGA-GFP viability, ATP luminescence, 18 h; AID 588856; Potency, µM (titrated, usually from 46.1 µM), usual class: cytotoxic
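CellTiter-Glo luminescence gave cytotoxicity after 18 hours at 37 degrees C. The cells were HepG2 CAGA-GFP in 1% FBS DMEM, stimulated with 500 pg/mL TGF-beta after compound addition. %Activity was normalised to no-cell wells (complete cell-killing) and DMSO (no toxicity), and curves were fitted and classified.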
IL1B secr inh: blocks inflammasome-driven IL-1 beta release. 4.7% of 360,000 active. THP-1 LPS/ATP IL-1B secretion, AlphaLISA, 16 h; stronger effect = lower value. activity change, % at 57.5 µM; in the data active = activity change below about -50%; inconclusive = mostly about -30% to -49%
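THP-1 cells pretreated 1 hr with compounds (up to 57.5 uM final), then stimulated with LPS (250 ng/mL final) plus ATP (1.25 mM final); secreted IL-1B measured by AlphaLISA after 16 hr, decreased signal indicating inhibition.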
TDP1 cell noCPT: qHTS for Inhibitors of human tyrosyl-DNA phosphodiesterase 1 (TDP1): qHTS in cells in absence of CPT. Potency, µM (doses to about 46.2 µM), usual class: inhibitors. 15% of 420,000 active. DT40 Tdp1-/- hTDP1 cells, no CPT, ATP luminescence, 48 h; note: nearly all actives have a fitted effect of over 55% in size
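Chicken DT40 Tdp1-/- cells stably complemented with human TDP1 were seeded at 400 cells/well with DMSO in place of 20 nM camptothecin. After compound pinning, cells grew at least 48 hr at 37 °C; viability read by CellTiter-Glo luminescence.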
TGFb confirm: TGF-b pathway inhibition, cherry-pick retest | shares compounds with TGFb inhibitor | HepG2 CAGA-GFP TGF-b reporter, GFP fluorescence, 18 h; cells stimulated with TGF-beta, 500 pg/mL | Potency, µM (doses to about 46.1 µM), most hits filed as inhibitors | 63% of 1,600 active | AID 720534; note: nearly all actives have a fitted effect of over 65% in size
HepG2 tox-2: counter-screen for TGF-b inhibitors: cytotoxicity in HepG2 cells. shares compounds with TGFb inhibitor. HepG2 CAGA-GFP viability, ATP luminescence, 18 h; cells stimulated with TGF-beta, 500 pg/mL. Potency, µM (series often up to 46.1 µM), usual class: inhibitors. 27% of 1,600 active. AID 720535; note: nearly all actives have a fitted effect of over 70% in size
TGFb CCL64 inh: orthogonal confirmation of TGF-b inhibitors in CCL64 cells; 41% of 1,600 active; Potency, µM (doses to about 46.1 µM), usual class: inhibitors; CCL64 CAGA-GFP reporter, TGF-b stimulated, GFP fluorescence, 18 h; shares compounds with TGFb inhibitor; note: nearly all actives have a fitted effect of over 65% in size
COP TGFb inh: validation of TGF-b inhibitors in HepG2 COP promoter reporter. shares compounds with TGFb inhibitor. HepG2 COP-GFP TGF-b reporter, GFP fluorescence, 18 h; cells stimulated by added recombinant TGF-beta. Potency, µM (series often up to 46.1 µM), usual class: inhibitors. 3% of 1,600 active. AID 720537; note: nearly all actives have a fitted effect of over 70% in size
Hits are given with their value; . = inactive; ? = inconclusive; / = no result given; [ ] = remark or other dose. Most compounds without a hit are left out; they make up all but 18% or so of the library. Unless noted, calls come from the whole dose curve; as a rule, active = well fitted curve in the direction sought with a large enough effect; inconclusive = small, poorly fitted or top-dose-only effect, or another doubt; inactive = no such curve, though single readings can be large; an effect the other way counts as inactive or inconclusive.

SMILES | TDP1 cell CPT | TGFb inhibitor | TDP1 block | HepG2 tox-1 | IL1B secr inh | TDP1 cell noCPT | TGFb confirm | HepG2 tox-2 | TGFb CCL64 inh | COP TGFb inh
Cc1cccc(NCc2ccc(O)c3ncccc23)c1C | ? | 11.2µM | . | . | . | 14.6µM | 10.3µM | . | ? | .
CCN(CC)S(=O)(=O)c1cc(C(=O)NC2CCCCC2)ccc1C | ? | . | . | . | . | ? | / | / | / | /
CN(C)CCCN(C(=O)CCOc1ccccc1)c1nc2ccc(F)cc2s1 | 2.91µM | 3.55µM | . | . | -85.9 | 2.91µM | 14.6µM | ? | 8.2µM | ?
Cc1ccc2cc(CNC(C)CO)c(N3CCC(O)CC3)nc2c1 (centres undefined) | .[9.04 µM] | / | / | / | / | . | / | / | / | /
Cc1ccc(-c2ccc3c(c2)O[C@H](CN(C)C(=O)Nc2ccc(C(F)(F)F)cc2)[C@H](C)CN([C@H](C)CO)S3(=O)=O)cc1 | ? | 22.4µM | / | . | ? | ? | 18.4µM | ? | ? | .
O=C(CSc1n[nH]c(-c2ccncc2)n1)Nc1ccccn1 | . | 11.2µM | . | . | . | ? | 16.4µM | . | ? | .
CCCCc1ccc(NC(=S)Nc2ccc(Nc3ccc(OC)cc3)cc2)cc1 | 18.4µM | 8.91µM | . | . | . | 20.6µM | 23.1µM | ? | ? | .
Cc1cc2nn(-c3ccc(Cl)cc3)nc2cc1N | . | 0.794µM | / | . | . | . | 6.51µM | 2.59µM | . | .
O=c1[nH]c2ccccc2cc1-c1nnn(-c2ccc(Cl)c(Cl)c2)n1 | 7.31µM | ? | / | . | . | ? | . | . | . | .
O=C(Cc1cccs1)Nc1nc2c(ccc3ccccc32)s1 | ? | 14.1µM | . | . | . | ? | 16.4µM | . | ? | .
COc1ccc(/C=C/c2cnccn2)cc1OC | . | . | / | . | / | . | / | / | / | /
O=C(COC(=O)c1cc(-c2ccco2)nc2ccccc12)NCc1ccccc1 | . | . | . | . | . | . | / | / | / | /

Source: PubChem BioAssay (National Center for Advancing Translational Sciences (NCATS))
